Test results: PubChem BioAssay (Tox21)
Unmarked numbers belong to inactive results. Inconclusive results are not listed. A call without a number means that no potency is given here. Calls of active or inactive are those of the source. Unless noted, calls follow the shape of the dose curve; as a rule, active = well fitted curve in the direction sought with a large enough effect in the repeat runs; inconclusive = weak or mixed curves; inactive = no such curve, though single readings can be large; an effect the other way counts as inactive or inconclusive.

Experiments:
[1] = qHTS assay to identify small molecule antagonists of the constitutive androstane receptor (CAR) signaling pathway - cell viability counter screen (AID 1224837); also: nearly all actives have a fitted effect of over 45% in size; also: potency is read from the fitted curve at half-maximal effect
Summary of the method: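 HepG2-CYP2B6-hCAR cells, 2500/well, 4 hr pre-incubation; compound titration, 15 conc.; CITCO 50 nM final; 23 hr, 37 C/5% CO2; CellTiter-Fluor, fluorescence intensity.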

[2] = molecular target: Nuclear receptor subfamily 1 group I member 3 (Homo sapiens) (UniProt Q14994); test: qHTS assay to identify small molecule agonists of the constitutive androstane receptor (CAR) signaling pathway (AID 1224839); also: nearly all actives have a fitted effect of over 15% in size; also: potency is read from the fitted curve at half-maximal effect;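 as to activation: HepG2 cells stably carrying human CAR and a CYP2B6 luciferase reporter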
Sequence of Nuclear receptor subfamily 1 group I member 3 (Homo sapiens) (Q14994 whole entry, looked up): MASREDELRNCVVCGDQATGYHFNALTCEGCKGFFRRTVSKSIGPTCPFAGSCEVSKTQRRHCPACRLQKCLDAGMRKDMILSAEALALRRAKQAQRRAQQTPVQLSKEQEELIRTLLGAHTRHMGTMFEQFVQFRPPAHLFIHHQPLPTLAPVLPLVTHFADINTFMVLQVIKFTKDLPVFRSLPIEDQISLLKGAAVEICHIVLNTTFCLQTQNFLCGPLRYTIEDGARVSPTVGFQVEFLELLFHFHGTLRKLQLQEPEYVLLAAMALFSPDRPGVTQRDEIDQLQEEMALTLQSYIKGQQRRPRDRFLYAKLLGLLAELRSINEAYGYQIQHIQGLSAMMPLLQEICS
Summary of the method: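 HepG2 cells stably expressing hCAR and a CYP2B6-2.2kb luciferase reporter were treated with compounds at 15 concentrations plus 0.75 uM PK11195 (final) for 24 h at 37 C; luminescence was read after ONE-Glo addition.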

[3] = molecular target: Thyrotropin receptor (Homo sapiens) (UniProt P16473); test: qHTS assay to identify small molecule agonists of the thyroid stimulating hormone receptor (TSHR) signaling pathway (AID 1224843; calls by dose curve; also: nearly all actives have a fitted effect of over 45% in size)
Sequence of Thyrotropin receptor (Homo sapiens) (P16473 whole entry, looked up): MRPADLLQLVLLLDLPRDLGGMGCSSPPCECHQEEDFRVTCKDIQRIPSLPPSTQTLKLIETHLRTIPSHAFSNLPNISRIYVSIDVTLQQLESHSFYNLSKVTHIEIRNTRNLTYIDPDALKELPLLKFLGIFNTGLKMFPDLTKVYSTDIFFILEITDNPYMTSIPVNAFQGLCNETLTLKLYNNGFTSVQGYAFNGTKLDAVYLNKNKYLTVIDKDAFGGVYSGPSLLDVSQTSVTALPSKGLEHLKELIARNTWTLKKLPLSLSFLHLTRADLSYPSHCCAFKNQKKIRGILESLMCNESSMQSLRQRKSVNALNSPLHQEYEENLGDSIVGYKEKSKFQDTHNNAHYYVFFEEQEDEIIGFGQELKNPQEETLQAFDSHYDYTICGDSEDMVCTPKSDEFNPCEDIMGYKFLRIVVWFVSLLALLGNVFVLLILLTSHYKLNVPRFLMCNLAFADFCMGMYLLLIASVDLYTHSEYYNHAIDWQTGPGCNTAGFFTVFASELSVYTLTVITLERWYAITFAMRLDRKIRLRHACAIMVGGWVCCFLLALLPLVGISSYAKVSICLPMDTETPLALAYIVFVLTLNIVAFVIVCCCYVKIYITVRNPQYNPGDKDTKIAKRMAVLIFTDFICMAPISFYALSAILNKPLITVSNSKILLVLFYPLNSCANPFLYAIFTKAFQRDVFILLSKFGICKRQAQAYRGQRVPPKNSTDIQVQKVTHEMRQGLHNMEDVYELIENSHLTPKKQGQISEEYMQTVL
Summary of the method: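 HEK293 cells stably bearing the thyrotropin receptor were plated at 800 cells/well and challenged with compound (30 min, RT). Accumulated cAMP was quantified via cAMP-d2 competing for cryptate-tagged antibody.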

[4] = qHTS assay to identify small molecule agonists of H2AX (AID 1224845; active = well fitted activation curve with a large enough effect in the signal ratio in the repeat runs, not every such curve was filed as active; the % refers to the signal ratio; also: potency is read from the fitted curve at half-maximal effect)
Summary of the method: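 Phospho-H2AX Ser139 measured by HTRF (ex 320 nm; em 665 and 620 nm) after 24 hr antibody incubation. Compounds, 15 concentrations, 0.76% DMSO, were applied to CHO-K1 cells for 3hr at 37C before lysis.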

[5] = qHTS assay to identify small molecule agonists of the hypoxia (HIF-1) signaling pathway (AID 1224846; active = well fitted activation curve with a large enough effect in the signal ratio in the repeat runs, not every such curve was filed as active; the % refers to the signal ratio)
Summary of the method: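 Cell line: CellSensor HRE-bla ME-180; 2,000 cells/well; 0.5% dialyzed FBS; 5 h preincubation; DMSO compound pin transfer; 17 h, 37C, 5% CO2; CCF4-AM added; bla FRET signal scored for activation.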

[6] = qHTS assay to identify small molecule agonists of H2AX - cell viability counter screen (AID 1224847; calls by dose curve; also: top concentration of the series differs between compounds; nearly all actives have a fitted effect of over 30% in size)
Summary of the method: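 Wild-type CHO-K1 cells (10% FBS medium) were plated overnight at 37C, exposed to compounds at 15 concentrations for 3 hr at 37C (0.76% DMSO final), and viability was read as CellTiter-Glo luminescence after 30 min at room temperature.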

[7] = qHTS RealTime-Glo MT Cell Viability Assay in HepG2 cells - 24 hour (AID 1224867); also: nearly all actives have a fitted effect of over 50% in size; also: potency is read from the fitted curve at half-maximal effect
Summary of the method: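 Luminescence read-out: viable HepG2 cells reduce a prosubstrate to a NanoLuc substrate, giving a signal proportional to live cell number. Reads taken at 0, 8, 16, 24, 32 and 40 h of compound exposure at 37 C.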

[8] = qHTS RealTime-Glo MT Cell Viability Assay in HEK293 cells - 32 hour (AID 1224868); also: nearly all actives have a fitted effect of over 50% in size; also: potency is read from the fitted curve at half-maximal effect
Summary of the method: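 Nonlytic real-time viability readout: viable cells convert prosubstrate to NanoLuc substrate, giving luminescence proportional to live cell number. HEK293, 600 cells/well, compound added after 5 h, continuous culture at 37 C.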

[9] = A CellTox Green Cytotoxicity Assay to monitor cytotoxicity in HEK293 cells - 0 hour (AID 1224869); also: nearly all actives have a fitted effect of over 50% in size
Summary of the method: (§1)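 Nonlytic real-time cytotoxicity: HEK293 + CellTox Green reagent plated, 5 h preincubation, pintool compound addition (23 nL in DMSO), 37 C for 40 h, fluorescence measured at successive time points.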

[10] = A CellTox Green Cytotoxicity Assay to monitor cytotoxicity in HEK293 cells - 40 hour (AID 1224871); also: nearly all actives have a fitted effect of over 45% in size; also: potency is read from the fitted curve at half-maximal effect
Summary of the method: as §1

[11] = qHTS assay to identify small molecule agonists of the constitutive androstane receptor (CAR) signaling pathway - cell viability counter screen (AID 1224836); also: nearly all actives have a fitted effect of over 45% in size; also: potency is read from the fitted curve at half-maximal effect
Summary of the method: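 HepG2 cells stably carrying hCAR and a CYP2B6-2.2kb reporter were plated 4 h, then given compounds at 15 concentrations plus PK11195 (final 0.75 uM). After 23 h at 37 C, viability was read by CellTiter-Fluor fluorescence.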

[12] = qHTS assay to identify small molecule antagonists of the estrogen related receptor signaling pathway with the pleiotropic PPARgamma coactivator (PGC) from Tox21 10K library (AID 1224841; call rule not given here; also: actives are mostly falling curves and most rising ones were filed inactive; nearly all actives have a fitted effect of over 50% in size; also: potency is read from the fitted curve at half-maximal effect)
Summary of the method: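 PGC/ERR cell line, 2,000 cells/well; 6 h pre-incubation 37 C/5% CO2; compounds (DMSO) pinned in; 18 h, 37 C; One-Glo, 30 min RT; luminescence.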

[13] = qHTS assay to identify small molecule antagonists of the estrogen related receptor (ERR) signaling pathway from Tox21 library (AID 1224848); also: nearly all actives have a fitted effect of over 50% in size; also: potency is read from the fitted curve at half-maximal effect
Summary of the method: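 Reading was by luminescence 30 min after ONE-Glo addition. Before that, ERR cells at 2,000 per well had rested 6 h at 37 C/5% CO2 and then received pin-tooled compounds in DMSO for 18 h at 37 C.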

[14] = qHTS assay to identify small molecule agonists of the estrogen related receptor (ERR) signaling pathway from Tox21 library (AID 1224849; calls by dose curve; also: nearly all actives have a fitted effect of over 15% in size); details: ERR reporter cell line, ONE-Glo luciferase, 18 h; at 92.4 µM (top of the series) unless noted
Summary of the method: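 ERR cells, 6 h pre-incubation 37 C/5% CO2; cpd in DMSO pinned; 18 h 37 C; ONE-Glo added, 30 min RT; luminescence read. Agonist mode, qHTS.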

[15] = qHTS assay to identify small molecule antagonists of the estrogen related receptor signaling pathway with the pleiotropic PPARgamma coactivator (PGC) from Tox21 10K library - cell viability counter screen (AID 1224840; active = well fitted cell-killing curve with a large enough effect in the repeat runs, not every such curve was filed as active; also: nearly all actives have a fitted effect of over 40% in size)
Summary of the method: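 PGC/ERR cells, 2,000/well; 6 h pre-incubation 37 C/5% CO2; cpd in DMSO via pin tool; 17.5 h 37 C; CellTiter-Fluor, 30 min; fluorescence.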

[16] = qHTS assay to identify small molecule agonists of the estrogen related receptor signaling pathway with the pleiotropic PPARgamma coactivator (PGC) from Tox21 10K library (AID 1224842); also: nearly all actives have a fitted effect of over 15% in size; also: potency is read from the fitted curve at half-maximal effect
Summary of the method: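 Luminescence from One-Glo (30 min, room temperature) measured after PGC/ERR cells had 18 h at 37 C with pinned compound (23 nL in DMSO). Cells had been seeded at 2,000 per well and pre-incubated 6 h.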

[17] = qHTS assay to identify small molecule agonists of the hypoxia (HIF-1) signaling pathway - cell viability counter screen (AID 1224844; calls by dose curve; also: nearly all actives have a fitted effect of over 50% in size; also: potency is read from the fitted curve at half-maximal effect)
Summary of the method: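 ME-180 HRE-bla cells, 2,000/well, 0.5% dialyzed FBS; 5 hr settle, 17 hr compound at 37C/5% CO2; CCF4-AM reporter read first, then CellTiter-Glo luminescence after 30 min RT.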

[18] = qHTS RealTime-Glo MT Cell Viability Assay in HepG2 cells - 40 hour (AID 1224870); also: nearly all actives have a fitted effect of over 50% in size; also: potency is read from the fitted curve at half-maximal effect
Summary of the method: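 Real-time viability: cells seeded at 600 per well together with NanoLuc and cell-permeant prosubstrate, compounds added after 5 h incubation. Luminescence tracked at 0, 8, 16, 24, 32 and 40 h of exposure.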

[19] = molecular target: Nuclear receptor subfamily 1 group I member 3 (Homo sapiens) (UniProt Q14994); test: qHTS assay to identify small molecule antagonists of the constitutive androstane receptor (CAR) signaling pathway (AID 1224838); also: nearly all actives have a fitted effect of over 40% in size
Summary of the method: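 HepG2-CYP2B6-hCAR cells; 4 h pre-incubation; cpd (15 conc) + CITCO 50 nM final; 24 h, 37 C/5% CO2; ONE-Glo, luminescence.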

Row | Structure (SMILES) | Potency [1] | Potency [2] | Potency [3] | Potency [4] | outcome [5] | Potency [6] | Potency [7] | Potency [8] | Potency [9] | Potency [10] | Potency [11] | Potency [12] | Potency [13] | activity change, positive = activation [14] | Potency [15] | Potency [16] | Potency [17] | Potency [18] | Potency [19]
1 | OCCN1CN(CCO)CN(CCO)C1 | inactive | inactive | inactive | inactive | inactive | inactive | inactive | inactive | inactive | inactive |  |  |  |  |  |  |  |  | 
2 | O=C1c2c(O)ccc(O)c2C(=O)c2c(NCCNCCO)ccc(NCCNCCO)c21 | 4.22 µM (active) |  |  |  |  |  | 9.52 µM (active) | 0.0239 µM (active) | inactive | inactive | 3.76 µM (active) | inactive | 0.75 µM (active) | -59.3% [at 42.5 µM] |  |  |  |  | 
3 | O=S(=O)(O)CCCN1CCOCC1 | inactive |  | inactive | inactive | inactive |  | inactive | inactive | inactive | inactive | inactive | inactive | inactive | -0.481% | inactive | inactive | inactive | inactive | 
4 | CCN(CC)CCCN(c1ccccc1)C1Cc2ccccc2C1 | inactive | inactive | inactive | inactive | inactive | inactive | inactive |  | inactive |  |  |  |  |  | inactive |  | 23.9 µM (active) | inactive | 
5 | O=Cc1ccc(F)cc1 | inactive |  | inactive | inactive | inactive |  |  | inactive | inactive | inactive | inactive |  |  |  | inactive |  | inactive | inactive | 
6 | Cc1c(C)n(Cc2ccccc2)c2ccc(C(=O)OCCN(C)C)cc12 |  | 11.9 µM (active) | inactive | 6.19 µM (active) | inactive |  |  |  |  |  |  | inactive | inactive | -7.81% [at 42.5 µM] | inactive | 29.8 µM (active) | inactive | 23.9 µM (active) | inactive
7 | O=C(NO)c1ccccc1 | inactive |  |  |  |  |  | inactive |  | inactive |  | inactive | 18.4 µM (active) | 23.2 µM (active) | -48.5% | inactive | inactive |  | inactive | 
8 | Cc1c(-c2ccc(O)cc2)n(Cc2ccc(OCCN3CCCCCC3)cc2)c2ccc(O)cc12 |  |  |  |  |  |  | 15.1 µM (active) | 3.01 µM (active) | inactive | 16.9 µM (active) |  |  |  |  |  |  |  | 9.52 µM (active) | 
9 | O=C(O)CCn1c2c(c3ccccc31)C[C@H](NS(=O)(=O)c1ccc(F)cc1)CC2 | inactive |  |  |  |  | inactive | inactive | inactive | inactive | inactive | inactive |  |  |  | inactive |  | inactive | inactive | 
10 | c1cc2c3c(c1)ccc1cccc(c13)C2 | inactive |  | inactive |  |  |  | inactive |  | inactive | 50 µM (active) |  | inactive | 70.1 µM (active) | -42.3% | inactive |  |  | inactive | inactive
11 | CN(C)c1ccc(N=NS(=O)(=O)O)cc1 |  | 25.7 µM (active) | inactive |  |  |  | inactive |  |  | inactive |  |  |  |  |  |  |  | inactive | inactive
12 | CCCCOc1ccc(C(=O)CCN2CCCCC2)cc1 |  | inactive | inactive |  |  | inactive | 21.3 µM (active) | 16.9 µM (active) |  | 19 µM (active) |  |  |  |  | inactive |  | inactive | 6.74 µM (active) | inactive
13 | C/C=C/c1ccc(OC)c(OC)c1 | inactive |  | inactive | inactive | inactive | inactive | inactive | inactive | inactive | inactive | inactive |  |  |  | inactive |  | inactive | inactive | 
